Potency and activity change, negative = inhibition data for 101 molecules are collected here from PubChem BioAssay AID504832 (National Center for Advancing Translational Sciences (NCATS), 2011).

Molecules are shown by their SMILES. Out of some 310,000 compounds screened, about 18,000 (5.8%) were called active. Entries that show only a call come without a potency. Not shown: some 22% with an inconclusive outcome. The call rests on the fitted dose curve; in most records, active means well fitted inhibition curve with a large enough effect; inconclusive means small, poorly fitted or top-dose-only effect, or another doubt; inactive means no such curve, though single readings can be large or run the other way. For the sample, actives were picked, then their nearest neighbours and some compounds at random.
Potency means the concentration at half of the fitted maximal effect.

This assay can be described thus: Primary qHTS for delayed death inhibitors of the malarial parasite plastid, 48 hour incubation. Particulars: P. falciparum luciferase growth in erythrocytes; series mostly up to 28.7 µM. A digest of the protocol:
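Erythrocytes infected with P. falciparum carrying an integrated firefly luciferase reporter (2% hematocrit, 0.1% parasitemia final) were exposed to compounds in RPMI 1640 with 0.5% Albumax at 37 C, 5% CO2. Growth inhibition was scored as reduced luminescence.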
For the molecule `O=C(O)c1ccccc1CSc1nc2ccccc2s1`, the Potency result was “inactive”.
As to `CN1C2C=C(N(C(=O)c3ccc(Cl)cc3)c3ccccc3)CC1CC2` (stereo unspecified), the Potency entry was “inactive”.
Consider `CC(=O)c1ccccc1NC(=O)C1CC(=O)N(c2ccc3c(c2)OCCO3)C1` (stereo unspecified), for which the Potency entry was “inactive”.
Same read-out and setting: as for `C=CCC(NC(=O)Cc1ccccc1)C(=O)NCCC` (stereo unspecified), the entry is “inactive”; as for `COc1ccccc1CN(C)C(=O)c1cc2ccccc2o1`, “inactive”.
On the same count and under the same terms, as for `COC(=O)C1=C(C)Nc2ncnn2C1c1cccnc1` (stereo unspecified), the entry is “inactive”; as for `CSc1ncccc1C(=O)Nc1ccc(C)cn1`, “inactive”.
Regarding `CC1CCCCN1C(=O)CCS(=O)(=O)Cc1ccccc1` (stereo unspecified), the Potency entry is “inactive”.
On to `CSc1nc(-c2ccccc2)nc(C(Cl)Cl)n1`, for which the Potency entry was “inactive”.
As for `O=C(CN1CCN(C(=O)C2CCCO2)CC1)Nc1c(Cl)cccc1Cl` (stereo unspecified), the Potency entry was “inactive”.
As for `O=C(O)CN1c2cccc3cccc(c23)S1(=O)=O`, the Potency result is “inactive”.
The same measure, in the same setting: as for `CCNC(=O)c1ccc(OCC(=O)Nc2ccc(F)cc2)c(OC)c1`, the entry is “inactive”; as for `CC(C)c1ccc(NC(=O)Cn2ncc3ccccc32)cc1`, “inactive”; as for `O=C(NC1CCCC1)C1CC(=O)N(c2ccc(F)cc2)C1` (stereo unspecified), “inactive”.
With `CNC(=O)c1ccc(NC(=O)c2cccc(C(F)(F)F)c2)cc1`, the Potency entry was “inactive”.
Take `CN(C)c1ccc(N/C=C/C(=O)C(F)(F)F)cc1`: the Potency was 9.28 µM (active).
Consider `CC(NC(=O)c1cc2cc(Cl)ccc2oc1=N)c1ccccc1` (stereo unspecified), for which the Potency entry was “inactive”.
Regarding `Cc1ccccc1Nc1nnc(C)c(=O)[nH]1`, the Potency result is “inactive”.
Consider `Cc1ccc(NC(=O)c2cccc(S(=O)(=O)N3CCCc4ccccc43)c2)nc1`, for which the Potency is 4.15 µM (active).
With `CC1CCCN(S(=O)(=O)c2ccc(N(C(=O)c3cnccn3)C(C(=O)NC3CCCCC3)c3cccs3)cc2)C1` (stereo unspecified), the Potency is 11.7 µM (active).
Consider `O=C(O)CCC(=O)Nc1ccc(OCC2CCCO2)cc1` (stereo unspecified), for which the Potency result is “inactive”.
Take `Clc1ccc(CSc2nnc(/C=C/c3ccccc3)o2)c(Cl)c1`: the Potency entry was “inactive”.
Take `[2H]C(CCOS(N)(=O)=O)c1ccccc1` (stereo unspecified): the Potency entry is “inactive”.
Take `CC1Sc2ccc(S(=O)(=O)CCC(=O)NCc3ccccc3Cl)cc2NC1=O` (stereo unspecified): the Potency result is “inactive”.
For the molecule `COc1ccc(CCNC(=O)Cn2c(=O)n(CC3CCCO3)c(=O)c3ccccc32)cc1OC` (stereo unspecified), the Potency result was “inactive”.
As to `C#CCOc1ccccc1/C=C1/C(=O)ON=C1C`, the activity change, negative = inhibition was -13.9% [at 0.00184 µM] (inactive).
For the molecule `Cc1ccc(C(=O)NC23CC4CC(CC(C4)C2)C3)c(Cl)c1`, the Potency entry was “inactive”.
Still for that read-out and setting: next, `Cc1ccc(C(=O)c2ccc(N3CCN(C)CC3)c([N+](=O)[O-])c2)cc1`: “inactive”; `CC(=O)c1ccc(NC(=O)N[C@@H](Cc2ccccc2)C(=O)O)cc1`: “inactive”.
With `COC(=O)c1ccc(Cc2ccccc2)o1`, the Potency entry is “inactive”.
In the case of `O=C(CCSc1ccccc1)N1CCN(c2ccccc2F)CC1`, the Potency entry is “inactive”.
As to `CN(C(=O)COC(=O)c1cc(-c2ccco2)nc2ccccc12)C1CCS(=O)(=O)C1` (stereo unspecified), the Potency entry was “inactive”.
With `CC(C)(C)c1ccc(Cn2nnc3c(=O)[nH]c(C4CCCN(C(=O)c5ccco5)C4)nc32)cc1` (stereo unspecified), the Potency is 0.828 µM (active).
Same read-out and setting: next, `NC(=O)C1CCN(C(=O)COc2cccc3cccnc23)CC1`: “inactive”.
For `CCN(C(=O)CSc1ncnc2sccc12)c1c(N)n(Cc2ccccc2)c(=O)[nH]c1=O`, the Potency result was “inactive”.
On the same count and under the same terms, next, `CCOCCCNC(=S)Nc1ccc2nc(N3CCN(CC)CC3)cc(C)c2c1`: “inactive”; `CCCn1nc(NC(=O)C(C)C)c2cc3cc(OC)ccc3nc21`: 11.7 µM (active).
As for `O=C(CN(C(=O)CCC(=O)Nc1nccs1)c1ccc(F)cc1)NCc1ccc2c(c1)OCO2`, the Potency result was “inactive”.
Take `Cc1ccc(S(=O)(=O)N(CC(O)CN2CCCCC2)c2cccc([N+](=O)[O-])c2)cc1` (stereo unspecified): the Potency entry was “inactive”.
Still for that read-out and setting: as for `CCNC(=O)c1cccc(NC(=O)C2CC(=O)N(CCc3ccccc3)C2)c1` (stereo unspecified), the entry is “inactive”; as for `Cc1ccc(C)c2[nH]c(=O)c(CN(Cc3cccnc3)C(=S)NCc3ccco3)cc12`, 9.28 µM (active).
`CCOc1ccc(NS(=O)(=O)c2cc(C)c(C)cc2C)cc1`: the Potency entry was “inactive”.
In the case of `CC(CNc1ccc([N+](=O)[O-])c2cccnc12)Nc1c([N+](=O)[O-])cc(C(F)(F)F)cc1[N+](=O)[O-]` (stereo unspecified), the Potency was 10.4 µM (active).
On the same count and under the same terms, next, `COC(=O)c1ccc(NC(=O)c2cc3c(CO)cnc(C)c3oc2=Nc2cccc(C(N)=O)c2)cc1`: “inactive”; `Oc1ccccc1N1CCN(c2ncnc3sc(-c4ccccc4)cc23)CC1`: 13.1 µM (active).
Regarding `CN(C1CCS(=O)(=O)C1)S(=O)(=O)c1ccc2ccccc2c1` (stereo unspecified), the Potency result was “inactive”.
In the case of `C=C1CCC(N(O)c2cc(C)on2)C(=C)CCC2C1CC2(C)C` (stereo unspecified), the Potency was 4.65 µM (active).
As to `NC(=O)CSc1nnc(NC(=O)c2ccc(Br)o2)s1`, the Potency result was “inactive”.
Regarding `Cc1ccc(NS(=O)(=O)c2ccc(F)cc2)nc1`, the Potency result is “inactive”.
Turning to `CCCCCCC(=O)Nc1nc(C)c(-c2csc(Nc3cc(Cl)ccc3OC)n2)s1`, the Potency was 4.65 µM (active).
Turning to `O=C(c1ccc(Cl)c(S(=O)(=O)N2CCCCCC2)c1)N1CCN(c2ccc(O)cc2)CC1`, the Potency was 13.1 µM (active).
Take `Cc1ccc(CNC(=O)c2c(-c3ccccc3)noc2C)cc1`: the activity change, negative = inhibition was 2.95% [at 0.00184 µM] (inactive).
Consider `COc1ccc(CNc2ncnc3ccccc23)cc1`, for which the Potency result was “inactive”.
As for `Cc1noc(C)c1COC(=O)COc1ccc(-c2ccccc2)cc1`, the Potency result was “inactive”.
The same measure, in the same setting: next, `CN(C(=O)COC(=O)CCCc1c[nH]c2ccccc12)c1c(N)n(Cc2ccccc2)c(=O)[nH]c1=O`: “inactive”; `CC(C)CN(C(=O)CSc1ncnc2sccc12)C1CCS(=O)(=O)C1` (stereo unspecified): “inactive”.
With `Cn1c(=O)n(C)c2cc(S(=O)(=O)Nc3ccc(F)cc3)ccc21`, the Potency entry was “inactive”.
Consider `COc1ccc(CCNS(=O)(=O)c2cn(C)nc2C)cc1`, for which the Potency result is “inactive”.
For `CC(Oc1ccc(Br)cc1)C(=O)NCC(c1ccco1)N1CCCCC1` (stereo unspecified), the Potency was 11.7 µM (active).
In the case of `COC(=O)C1=C(Nc2ccc(OC)cc2)C=C(C)C(C(=O)OC)C1c1ccc(C)cc1` (stereo unspecified), the Potency is 10.4 µM (active).
`COc1cc(C(=O)N/C(=C\c2cn(C)c3ccccc23)C(=O)N2CCOCC2)cc(OC)c1OC`: the Potency result is “inactive”.
With `CCN(CC)S(=O)(=O)c1ccc2[nH]cc(C(=O)NCCc3ccccc3)c(=O)c2c1`, the Potency is 13.1 µM (active).
`Cc1cccn2c(=O)c3cc(C(=O)NC4CCCCC4)sc3nc12`: the Potency result is “inactive”.
As to `CC(C)N(Cc1nnc(-c2ccc(Cl)cc2)o1)C(=O)C1=COCCO1`, the Potency result is “inactive”.
Take `CC(Cc1ccccc1)C(=O)N(C)Cc1ccccc1` (stereo unspecified): the Potency result was “inactive”.
On the same count and under the same terms, next, `COc1ccc(CCn2nnnc2C(c2ccccc2)N2CCN(C)CC2)cc1OC` (stereo unspecified): “inactive”; `COCCN(C(=O)CCC(=O)Nc1nccs1)C(C(=O)NCCC(C)C)c1ccc(F)cc1` (stereo unspecified): “inactive”.
Consider `COc1ccc(NC(=O)C2CCN(S(=O)(=O)c3ccc4[nH]c(=O)oc4c3)CC2)c(OC)c1`, for which the Potency result is “inactive”.
On to `CCOC(=O)N1CCN(C(=O)COC(=O)c2cccc(S(C)(=O)=O)c2)CC1`, for which the Potency result is “inactive”.
As for `COc1ccc(-n2nc(C(=O)Nc3cc(OC)c(OC)c(OC)c3)c3ccccc3c2=O)c(OC)c1`, the Potency entry was “inactive”.
On the same count and under the same terms, as for `CCC(=O)Nc1ccc(Nc2nc(Cl)nc(Nc3ccc(NC(=O)CC)cc3)n2)cc1`, the entry is “inactive”; as for `COc1ccc(C(=O)N2CCc3cc(OC)c(OC)cc3C2c2cccc([N+](=O)[O-])c2)cc1` (stereo unspecified), 6.57 µM (active).
Turning to `CCCNC(=S)N1CCC(NC(=O)c2ccc(OC)cc2)CC1`, the Potency result is “inactive”.
As for `COc1ccc(Cc2nc3ccc(C(=O)NCC4CCOCC4)cc3o2)cc1OC`, the Potency entry was “inactive”.
Same read-out and setting: as for `Cc1cc(C)c2c(-c3ccc(F)cc3)c(C#N)c(=O)n(C)c2n1`, the entry is “inactive”.
Turning to `Cc1ccc([N+](=O)[O-])cc1S(=O)(=O)N1CCCN(C)CC1`, the Potency entry is “inactive”.
As to `C#CC(C)(C)NC(=O)c1cnc(-c2ccccc2)nc1-c1ccccc1`, the Potency result was “inactive”.
For `O=C(c1ccc(-n2cnnn2)cc1)N1CCN(C(c2ccccc2)c2ccccc2)CC1`, the Potency was 2.62 µM (active).
On the same count and under the same terms, next, `COc1ccc(-n2cc(CNC3CCOCC3)c(-c3cccc(F)c3)n2)cc1`: 11.7 µM (active).
Same read-out and setting: next, `CC(C)C(c1nnnn1Cc1ccccc1)N1CCC(C(N)=O)CC1` (stereo unspecified): “inactive”; `COc1ccc(N2C(=O)C(O)C2c2ccc(C)cc2)cc1` (stereo unspecified): “inactive”.
Turning to `O=C(Nc1ncccn1)c1cccs1`, the Potency entry is “inactive”.
As to `CC1CCCCN1C(=S)NCc1ccccc1` (stereo unspecified), the Potency result was “inactive”.
As to `CC(=O)OC(COc1ccc(F)cc1)Cn1cnc2ccccc21` (stereo unspecified), the Potency entry was “inactive”.
Regarding `CN1CCN(S(=O)(=O)c2ccc(N3CCN(c4ccccc4O)CC3)c([N+](=O)[O-])c2)CC1`, the Potency was 11.7 µM (active).
The same measure, in the same setting: as for `Cc1ccn2c(=O)c(C(=O)NCCC3=CCCCC3)c(O)nc2c1`, the entry is “inactive”; as for `Cc1cc(C)n(CC(O)COc2ccc(C(C)(C)C)cc2)n1` (stereo unspecified), “inactive”.
`Nc1c(C(=O)OCC(=O)Nc2ccc(OC(F)F)cc2)[nH]c(=O)[nH]c1=O`: the Potency entry is “inactive”.
As for `CC(=O)NCc1ccc(-c2csc(NC(=O)CCCc3nc4ccccc4c(=O)[nH]3)n2)cc1`, the Potency was 9.28 µM (active).
Still for that read-out and setting: next, `O=C(Cn1cnc2ccccc2c1=O)Nc1cccc(S(=O)(=O)N2CCCCC2)c1`: “inactive”.
Same read-out and setting: as for `O=S(=O)(NC1CC1)c1ccc(Cl)cc1`, the entry is “inactive”; as for `COc1ccc(/C=C2/C(=O)N(c3ccccc3)N=C2C)c(OC)c1`, “inactive”.
Consider `COCCN(Cc1ccccc1)C(=O)Cc1ccc(S(=O)(=O)N2CCOCC2)s1`, for which the Potency is 10.4 µM (active).
`COc1ccc(Br)cc1/C=N/NC(=O)c1cccc(S(=O)(=O)N2CCOCC2)c1`: the activity change, negative = inhibition was 11.9% [at 5.75 µM] (inactive).
`O=C(NCC(=O)N1CCN(c2ccccc2F)CC1)c1cccs1`: the Potency entry was “inactive”.
Same read-out and setting: as for `Clc1ccc2c(c1)C1=C(C(c3ccncc3)O2)C(c2ccc(Br)cc2)n2ncnc2N1` (stereo unspecified), the figure is 13.1 µM (active).
As for `CC(C)=CCN1CCN(Cc2cc3ccccc3[nH]2)CC1CCO` (stereo unspecified), the Potency entry was “inactive”.
In the case of `Cc1cc(C)cc(OCc2nnc(SCC(=O)OC3CCCCC3)o2)c1`, the Potency result was “inactive”.
In the case of `Cc1ccc(C)c(NS(=O)(=O)c2c(C)[nH]c(C)c2C(=O)N2CCCCC2)c1`, the Potency entry is “inactive”.
Still for that read-out and setting: as for `CCCCn1c(N)c(N(CC)C(=O)c2ccccc2C(F)(F)F)c(=O)[nH]c1=O`, the entry is “inactive”; as for `CCn1c(-c2ccncc2)n[nH]c1=S`, “inactive”.
